FAS TE block – blocks the thioesterase domain of human fatty acid synthase; 360,000 tested, 0.67% active; recombinant FAS-TE, OMFH fluorogenic substrate, fluorescence endpoint; inhibition, % at 15 µM; P49327;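 active = compounds whose normalised, plate-corrected inhibition of enzyme fluorescence in the single-dose primary screen is 50% or more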;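 also: 0% = DMSO with enzyme and 100% = substrate without enzyme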
ADAM17 inh – inhibitors of human ADAM17; 370,000 tested, 0.83% active; recombinant ADAM17, EDANS/DABCYL FRET peptide cleavage; inhibition, % at 6.95 µM; P78536;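 active = inhibition above the mean of compounds lying between control limits plus 3 SD, set per campaign, cut at about 8.5% in these data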;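 also: 0% = DMSO-only wells as the low control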
Target sequence (P78536 215-824 limits assumed): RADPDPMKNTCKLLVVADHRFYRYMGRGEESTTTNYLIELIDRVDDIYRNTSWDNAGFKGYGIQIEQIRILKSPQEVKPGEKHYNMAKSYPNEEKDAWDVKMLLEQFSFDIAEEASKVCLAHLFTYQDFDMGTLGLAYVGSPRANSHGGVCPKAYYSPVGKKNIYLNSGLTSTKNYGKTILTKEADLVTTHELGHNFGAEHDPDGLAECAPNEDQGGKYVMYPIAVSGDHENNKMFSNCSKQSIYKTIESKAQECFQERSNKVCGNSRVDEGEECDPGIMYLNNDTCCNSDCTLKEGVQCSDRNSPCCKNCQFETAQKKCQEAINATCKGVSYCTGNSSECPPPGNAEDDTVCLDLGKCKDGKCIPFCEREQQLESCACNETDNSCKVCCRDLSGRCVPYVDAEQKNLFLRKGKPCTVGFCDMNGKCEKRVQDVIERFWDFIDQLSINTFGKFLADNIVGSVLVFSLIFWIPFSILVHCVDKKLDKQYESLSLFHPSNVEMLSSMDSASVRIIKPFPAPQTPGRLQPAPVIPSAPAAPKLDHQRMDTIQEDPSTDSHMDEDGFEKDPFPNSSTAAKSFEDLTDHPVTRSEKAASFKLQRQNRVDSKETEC
sPLA2-III inh – Inhibits HGIII-sPLA2 liposome hydrolysis, primary screen; 370,000 tested, 0.56% active; AID 743126; inhibition, % at 12.2 µM; Q9NZ20; QFRET BODIPY PC-A2 liposome hydrolysis, fluorescence;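 active = inhibition above mean plus 3 SD of compounds lying within the high and low control bounds, cut at about 19% in these data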;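 also: 0% = median of test compound wells and 100% = no enzyme DMSO wells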
GRIN3A LBD mod – modulators (binders) of human NR3A ligand-binding domain. NR3A LBD differential scanning fluorimetry, Tm shift; 0% = protein alone, 100% = glycine-bound protein. Tm shift relative to glycine control, % at 25 µM. 340,000 tested, 2.5% active;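 active = melting temperature shift of at least 10% of the positive control shift, at one fixed dose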
ADAM10 inh – inhibitors of human ADAM10. O14672. recombinant ADAM10, EDANS/DABCYL FRET peptide cleavage, 3 h. inhibition, % at 7 µM. 370,000 tested, 0.62% active. AID 720582;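 active = inhibition above a per-campaign cutoff equal to the mean of compounds falling between control-based bounds plus 3 SD, cut at about 20% in these data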;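 also: 0% = DMSO wells while the 100% control is not disclosed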
ADAM10 confirm – confirmation of inhibitors of human ADAM10; shares compounds with ADAM10 inh; ADAM10 QFRET peptide cleavage, EDANS fluorescence; inhibition, % at 6.95 µM; 2,100 tested, 1% active;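 active = inhibition above about 20% chosen separately for each screening run, limit read from the data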;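 also: 0% = DMSO wells and 100% = marimastat wells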
ADAM17 ctr – counter-screen for ADAM10 exosite inhibitors: inhibitors of human ADAM17 | shares compounds with ADAM10 inh | ADAM17 QFRET peptide cleavage, EDANS fluorescence | inhibition, % at 6.95 µM | 2,100 tested, 0.5% active | AID 743214;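 active = mean triplicate inhibition above the solvent-only control wells' mean plus 3 SD, cut at about 12% in these data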;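 also: 0% = DMSO wells and 100% = marimastat wells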
An asterisk follows results filed as active; i = inactive; . = no result shown. Rows were chosen to be rich in hits. Some 4.3% of all compounds tested hit in one or more screens of this group.

SMILES | FAS TE block | ADAM17 inh | sPLA2-III inh | GRIN3A LBD mod | ADAM10 inh | ADAM10 confirm | ADAM17 ctr
COC(=O)c1sc2ccccc2c1-n1cccc1C(=O)C(=O)Nc1ccc(OC)cc1 | 30 | 8 | 6 | 1 | 22* | 5 | 3
O=C(Nc1ccc(S(=O)(=O)Nc2nccs2)cc1)/C(=C/c1ccccc1Cl)NC(=O)c1ccccc1 | -4 | 8 | -21 | 0 | 32* | 1 | 0
Cc1cc(C)c(C#N)c(SCS(=O)Cc2ccccc2)n1 (configuration not stated) | 19 | 1 | 2 | -1 | 6 | . | .
C=CCc1cccc(CNc2nc3ccccc3n2CC)c1O | 16 | 5 | 8 | 3 | 20* | 3 | 1
O=C(Nc1ccc(Cl)c(Cl)c1)N1CCOCC1 | -2 | -6 | 3 | -1 | -5 | . | .
CC(C)CNS(=O)(=O)/C=C/c1ccc(F)cc1CNC(=O)OC(C)(C)C | . | 0 | -2 | . | 2 | . | .
COc1cc(/C=C2/NC(=O)N(Cc3ccccc3F)C2=O)cc(OC)c1O | -4 | -1 | -23 | 1 | -15 | . | .
CCCCC(=O)N1CCCC(c2nc3c(nnn3Cc3cc(C)ccc3C)c(=O)[nH]2)C1 (configuration not stated) | 4 | -3 | -22 | -2 | 88* | 0 | 0
CCN(CC)c1ccc(NC(=O)COc2ccccc2C)cc1S(=O)(=O)Nc1ccccc1OC | 30 | 8 | -15 | 7 | 21* | 11 | 3
Cc1ccccc1CN(C)C[C@H]1OCc2cnnn2CCCC(=O)N([C@@H](C)CO)C[C@@H]1C | -4 | 0 | -4 | . | -2 | . | .
Fc1ccccc1-c1n[nH]c(=S)n1N=Cc1ccc(OCc2ccccc2)cc1 | . | 8 | -23 | . | 25* | 6 | 2
Oc1ccc(-c2nccc(-c3ccc(Br)cc3)n2)cc1 | 8 | 6 | -56 | 37* | 20* | 6 | 2
COC(=O)C1CN(Cc2cn(Cc3ccccc3)nn2)CCS(=O)(=O)N1Cc1ccc(OC)cc1 (configuration not stated) | . | -3 | -4 | . | -7 | . | .
O=C(c1ccc(C#CC2(O)CCCCC2)cc1)N1CCN(C(c2ccccc2)c2ccccc2)CC1 | 16 | 4 | -19 | 12* | 25* | 6 | 2
O=C1CSC(c2cccc(F)c2)N1c1c(F)cccc1F (configuration not stated) | 1 | 1 | 5 | 0 | 23* | 0 | 0
CCN(CC)CCNC(=O)c1cc(-c2ccco2)nc2ccccc12 | -5 | i | -3 | -3 | i | . | .
O=c1cc(-c2ccc(O)c(O)c2)oc2cc(O)cc(O)c12 | -3 | 2 | -10 | 10 | 5 | . | .
CCc1cc(C(=O)Cc2ccc(F)cc2)c(O)cc1O | -2 | 9 | -55 | -6 | 23* | 2 | 2
O=C(C(=Cc1ccc(O)cc1)c1ccccc1)c1ccccc1 | 24 | 8 | -27 | . | 30* | 8 | 2
O=C(/C=C/c1cccc([N+](=O)[O-])c1)Nn1c(-c2ccccc2F)nc2ccccc2c1=O | 28 | 7 | -9 | -7 | 24* | -2 | 0
CC1CCCC(NC(=O)CSC2=Nc3ccccc3C3CC=NN23)C1C (configuration not stated) | 4 | 2 | -4 | 0 | 5 | . | .
O=C(NCc1ccccc1)C1=C[C@H](c2ccccc2)C[C@H](OCc2ccc(CO)cc2)O1 | 8 | 8 | -13 | -5 | 20* | 1 | 1
CCOC(=O)[C@H]1[C@H]2COc3ccc(Br)cc3[C@H]2N2C(=O)CN(Cc3ccc(C)cc3)C(=O)[C@@]12C | 14 | 5 | -30 | 0 | 20* | 1 | 1
COc1ccc(OCC(=O)NNC(=O)c2ccc3c(=O)n4c(nc3c2)CCC4)cc1 | -4 | -1 | 4 | 1 | 71* | 2 | 0
COC(=O)[C@]12C[C@H](CC(=O)N3CCSCC3)C(=O)N(Cc3ccco3)C1=C[C@H](C(C)(C)C)O[C@@H]2C | . | -4 | -3 | . | -6 | . | .
CCCCCn1cc(CCC(=O)Nc2ccc(N(C)c3ccccn3)cc2)c2ccccc21 | . | 2 | -22 | . | -11 | . | .
Nc1cccc2c1C(=O)c1ccc(Cl)cc1C2=O | 0 | 0 | 16 | -6 | -11 | . | .
COc1cccc(NC(=O)CN(C)C(=O)c2ccccc2OCC(=O)Nc2cccc(C(F)(F)F)c2)c1 | 24 | 3 | -18 | 0 | 8 | . | .

Compound activity from PubChem.
